Rows were chosen to be rich in hits. Some 12% of all compounds tested hit in one or more screens of this group.
JMJD2A Tudor – inhibitors of human JMJD2A Tudor domain; AID 504339; Potency, µM (highest dose often 114 µM), without a hit: at the top dose activity change, negative = inhibition, actives largely listed as inhibitors; 390,000 tested, 4.4% active; O75164; AlphaScreen JMJD2A-Tudor / H3K4me3 peptide binding; also: % is scaled to controls: 0 for no effect and ±100 for the full control effect; nearly all actives have a fitted effect of over 50% in size
G9a inh – G9a (human) methyltransferase inhibition | Q96KQ7 | 350,000 tested, 8.8% active | G9a H3K9 monomethylation, AlphaScreen, 2 h | Potency, µM (highest dose often 102 µM), for the others: top-dose activity, negative = inhibition, most hits filed as inhibitors; also: % is scaled to controls: 0 for no effect and ±100 for the full control effect; nearly all actives have a fitted effect of over 75% in size
Target sequence (Q96KQ7 913-1193 limits assumed): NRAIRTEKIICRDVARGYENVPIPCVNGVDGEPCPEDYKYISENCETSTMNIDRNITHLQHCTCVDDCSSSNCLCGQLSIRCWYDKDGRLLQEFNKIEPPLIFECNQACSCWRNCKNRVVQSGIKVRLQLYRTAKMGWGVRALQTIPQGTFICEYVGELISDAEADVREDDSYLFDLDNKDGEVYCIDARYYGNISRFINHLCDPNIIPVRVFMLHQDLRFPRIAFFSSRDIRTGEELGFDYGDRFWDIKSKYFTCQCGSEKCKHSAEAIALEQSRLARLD
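Enzyme 20 nM + cpd, 15 min RT; add b-H3K9 pep 500 nM / SAM 20 uM; 2 h RT; anti-H3K9me1 Ab 0.5 ug/mL + SA donor / anti-rabbit acceptor beads 20 ug/mL each, 10 min; AlphaScreen read.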
L3MBTL1 inh – inhibitors of human L3MBTL1. Q9Y468. AlphaScreen L3MBTL1–H3K9me1 peptide binding. Potency, µM (top dose mostly 57.1 µM), without a hit: at the top dose activity, negative = inhibition, hits mostly inhibitors. 230,000 tested, 0.66% active. AID 485360; also: % is scaled to controls: 0 for no effect and ±100 for the full control effect; nearly all actives have a fitted effect of over 60% in size
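AlphaScreen assay: L3MBTL1 (50 nM final) was preincubated 30 min at room temperature with biotinylated H3(1-15)K9me1 peptide (75 nM final), then 30 min with library compounds; streptavidin donor and nickel chelate acceptor beads (10 ug/mL final) added, 30 min dark.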
HP1b chromo inh – HP1-beta chromodomain-methylated histone interaction inhibition | AlphaScreen HP1-beta / biotin-H3K9me3 peptide binding | 390,000 tested, 0.56% active | AID 540317 | P83916 | Potency, µM (titrated, usually from 114 µM), for the others: at the top dose activity change, negative = inhibition, usual class: inhibitors; also: nearly all actives have a fitted effect of over 70% in size
Target sequence (P83916 whole entry, looked up): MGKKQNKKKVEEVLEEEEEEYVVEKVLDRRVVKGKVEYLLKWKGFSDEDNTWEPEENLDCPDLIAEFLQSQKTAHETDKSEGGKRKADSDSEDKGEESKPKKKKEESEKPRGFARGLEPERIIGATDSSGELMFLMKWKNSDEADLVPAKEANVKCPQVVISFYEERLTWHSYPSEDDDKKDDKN
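HP1-beta protein (50 nM final) preincubated 30 min at room temperature with biotinylated H3(1-18)K9me3 peptide (50 nM) in PBS pH 7.4, 0.01% Tween-20, then compound added for 30 min. AlphaScreen streptavidin donor/nickel chelate acceptor beads (10 ug/mL final), 30 min dark, luminescence read.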
BAZ2B block – inhibitors of human BAZ2B bromodomain; 360,000 tested, 4.4% active; Potency, µM (highest dose often 114 µM), inactives show at the top dose activity change, negative = inhibition, usual class: inhibitors; Q9UIF8; AlphaScreen BAZ2B-H3K14Ac peptide displacement; also: % is scaled to controls: 0 for no effect and ±100 for the full control effect; nearly all actives have a fitted effect of over 60% in size
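Multi-concentration screen (max 110 uM) measuring displacement of acetylated histone H3 peptide from BAZ2B by AlphaScreen, using 50 nM protein, 50 nM peptide and 10 ug/mL streptavidin donor plus Ni-chelate acceptor beads.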
Sfp PPTase inh – inhibitors of Bacillus subtilis Sfp phosphopantetheinyl transferase; Q9F4F7; Biochemical Sfp PPTase activity, qHTS; Potency, µM, for inactives: largest response in the series, negative = inhibition, most hits filed as inhibitors; 310,000 tested, 3.5% active; AID 1490;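 also: the enzyme is Sfp with the accession as filed and its product quenches rhodamine fluorescence; 0% = enzyme reaction without inhibitor and -100% = no enzyme wells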
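Fluorescence-quenching assay with 15 nM Sfp, 5 uM rhodamine-CoA and 12.5 uM BHQ-2-labelled ybbR peptide in pH 7.6 Hepes/MgCl2 buffer. Enzyme was pre-incubated with compound for 15 min at room temperature. Rate was taken from the 30-min fluorescence change (525/598 nm).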
The depositor's hits bear a star; ? = inconclusive; nt = no result shown; ! = a repeat was not active; [ ] = another dose, or the depositor's remark. Calls follow the shape of the dose curve; as a rule, active = well fitted curve in the direction sought with a large enough effect; inconclusive = small, poorly fitted or top-dose-only effect, or another doubt; inactive = no such curve, though single readings can be large; an effect the other way counts as inactive or inconclusive. Potency is read from the fitted curve at half-maximal effect.

SMILES	JMJD2A Tudor	G9a inh	L3MBTL1 inh	HP1b chromo inh	BAZ2B block	Sfp PPTase inh
CCc1ccccc1-n1nnc(-c2nsc(NC(=O)c3ccc(C)c(C)c3)n2)c1C	-6%	7%[59 µM]	nt	35%	1%	nt
COc1cccc(C(=O)N2N=C(c3cccc(OC)c3)CC2(O)C(F)(F)F)c1 (stereo not given)	-1%	9%	6%	37%	3%	-10%
O=C(Nc1ccc2nc3ccccc3nc2c1)c1ccc(Br)cc1	-8%	8.9µM*	10%	32%	-1%	-10%
COC(=O)C1=C(C(=O)OC)C(c2ccccc2O)c2sc(=O)[nH]c2S1 (stereo not given)	-15%	10µM*	1%	10%	?	8.9µM*
Cc1cccc(OCCCSc2nc(-c3ccc(C(C)(C)C)cc3)nc3cc(=O)[nH]n23)c1C	25µM*	7%[59 µM]	nt	1%	56µM*	nt
Nn1c(COc2cccc(Br)c2)nnc1SCC(=O)N1CCc2ccccc2C1	-16%	40µM*	-3%	52%	-10%	0%
CCc1nn(CC(=O)NCCC(C)C)c(=O)c2cc3occc3n12	-18%	2%[59 µM]	nt	-6%	-1%	nt
COc1ccc2c(c1)NC(c1cc(Cl)cc(Cl)c1O)c1cccn1-2 (stereo not given)	-16%	?	1%	26%	-10%	4%
CCOC(=O)c1ccc(N/C(=N\S(=O)(=O)c2ccccc2C)c2ccccc2)cc1	-21%	12%[12.7 µM]	0%	5%	-29%	20%
COc1cccc(N=Nc2c(N)[nH][nH]c2=O)c1	-26%	4.5µM*	-8%	-6%	-37%	-11%
CCOC(=O)N1CCN(S(=O)(=O)c2ccc(C(=O)Nc3nc4ccc(F)cc4s3)cc2)CC1	0%	-9%	6%	28%	-7%	-6%
COCCN(CCOC)S(=O)(=O)c1ccc(C(=O)Nc2nnc(C)o2)cc1	28µM*	7.1µM*	nt	4%	14µM*	89µM*
CC(C)OCCCNCC(O)c1ccccc1 (stereo not given)	20µM*	?	7%	?	79µM*	-13%
Cc1ccsc1/C=N/NC(=O)CN1CCN(Cc2ccccc2)CC1	-6%	nt	0%	19%	-5%	7%
CCC1(CC)NC(=O)N(CC(=O)N2N=C(c3ccc(Cl)cc3)CC2c2ccco2)C1=O (stereo not given)	?	56µM*	-16%	-15%	?	-12%
O=C(c1cccc(Cl)c1)n1nc(-c2cccnc2)nc1NCc1ccccc1	2%	1%[59 µM]	nt	81%	15%	nt
CNC1C(O)C(OC2C(NC(=O)C(O)CN)CC(N)C(OC3OC(CN)C(O)C(O)C3O)C2O)OCC1(C)O (stereo not given)	nt	32%[59 µM]	nt	nt	nt	2%
CCOc1ccc(C(=O)CC(Sc2ccc(C)cc2)C(=O)O)cc1 (stereo not given)	-15%	0%[12.7 µM]	9%	23%	-1%	35µM*
Cc1ccc(C)c(-n2c(C)cc(/C=N/NC(=O)c3c(C)nc4cc(C)ccn34)c2C)c1	40µM*	?	?	-12%	-9%	-15%
COc1ccccc1NC(=S)NC(=O)/C=C/c1cccs1	-11%	45µM*	nt	-22%	nt	3%
CCN(CC)S(=O)(=O)c1ccc2c(c1)nc(CCC(=O)Nc1ccc(N3CCOCC3)cc1)n2C	-31%	45µM*	-4%	-6%	-30%	-27%
C[C@@H](Cc1cccc(C(F)(F)F)c1)NCCOC(=O)c1ccccc1	nt	22%[21.5 µM]	nt	nt	nt	7%
Cc1oc2ccc(O)c(CN3CCN(Cc4ccccc4)CC3)c2c1C(=O)Nc1cccc(Cl)c1C	-16%	-16%[59 µM]	nt	15%	-9%	nt
CC1CCC(C(C)C)C(OC(=O)C2=C3c4ccccc4S(=O)(=O)N3CC2)C1 (stereo not given)	28%	25µM*	-4%	54%	-3%	-1%
C=CCn1c(CNC(=O)c2cccs2)n[nH]c1=S	?	25µM*	24%	15%	22%	-18%
SMILES	JMJD2A Tudor	G9a inh	L3MBTL1 inh	HP1b chromo inh	BAZ2B block	Sfp PPTase inh
Cc1cc2c(c(=O)n1Cc1cccnc1)C(c1cccs1)C(C#N)=C(N)O2 (stereo not given)	-13%	-5%[0.501 µM]	nt	56%	?	79µM*
COc1ccccc1NC(=S)NNC(=O)c1nn(C)c(C)c1Br	-20%	11µM*	17%	-2%	-2%	2%
CCCc1nnc(NC(=O)CSc2ncn[nH]2)s1	-15%	35µM*	14%	21%	-39%	3%
O=C(Nc1ccccc1F)c1ccc(CN2CCN(c3ccccc3)CC2)cc1	?	79µM*	-4%	-2%	-39%	20%
O=C(N/C(=C/c1ccc(Cl)cc1)C(=O)N1CCOCC1)c1ccccc1	-10%	-9%[12.7 µM]	nt	14%	1%	18%
C#CCOCCOCCOCCNc1nc(N2CCN(C(=O)CCCCCCCCCCNC(=O)Cn3cc(C[C@@H](C)O)nn3)CC2)nc(N2CCN(C(=O)CCCCCCCCCCNC(=O)[C@@H]([C@H](C)O)n3cc(C)nn3)CC2)n1	-27%	-1%[2.33 µM]	24%	33%	3%	nt
Cc1ccc2c(c1)c1c(c(=O)n(-c3ccccc3)c(=O)n1CC(=O)c1ccc(F)cc1)n2C	-16%	-7%[59 µM]	nt	2%	-4%	nt
O=C(COc1ccccc1[N+](=O)[O-])N1CCC(c2nc3ccccc3o2)CC1	-2%	9%[59 µM]	nt	30%	-15%	nt
Nc1nc(SCC(=O)Nc2ccc(Oc3ccccc3)cc2)n[nH]1	-19%	11%[59 µM]	-5%	10%	-36%	-16%
O=S(=O)(c1ccc2ccccc2c1)n1nc(-c2ccco2)nc1NCc1ccc(F)cc1	-35%	18µM*	nt	24%	?	nt
COc1cc(N)c2ncccc2c1Cl	-3%	nt	nt	16%[57 µM]	nt	nt
COc1ccc(Cl)c2sc(NC(=O)c3ccc(S(=O)(=O)N4CCOCC4)cc3)nc12	-6%	-36%[59 µM]	nt	20%[57 µM]	3%	nt
Cn1c(=O)[nH]c(=O)c2c1nc(Br)n2C/C=N/NC(N)=S	nt	7%	0%	nt	0%	56µM*
CCOc1ccc(N(C)C(CNS(=O)(=O)c2ccccc2)c2ccccc2)cc1 (stereo not given)	28µM*	11µM*	nt	?	11µM*	nt
COC(=O)c1ccc2c(=O)n(CCCCCC(=O)N3CCN(c4cc(Cl)ccc4C)CC3)c(=O)[nH]c2c1	-30%	-2%[59 µM]	nt	13%	-23%	nt
CCOc1cc(C)nc(NCCc2ccc(OC)c(OC)c2)n1	-24%	5%[12.7 µM]	nt	24%	-5%	7%
Cc1ccc(NC(=O)CN2C(=O)S/C(=C\c3cc(Cl)c(OCC(=O)O)c(Cl)c3)C2=O)cc1	45µM*	40µM*	0%	20µM*	40µM*	50µM*
O=C(Nc1ncccn1)c1ccc([N+](=O)[O-])cc1	1%	-40%	nt	33%	-6%	6%
O=[N+]([O-])c1ccc(N/N=C/c2ccc(O)c(O)c2O)c(S(=O)(=O)N2CCOCC2)c1	45µM*	nt	-25%	20µM*	32µM*	7.1µM*
O=C(c1noc2c1CCc1ccccc1-2)N1CCc2ccccc2C1	nt	3%[12.7 µM]	nt	nt	21%	1µM*
CCOC(=O)C1=C(C)N(CCCCCC(=O)O)C(=O)NC1c1ccc(Br)cc1 (stereo not given)	?	50µM*	6%	21%	-7%	14%

High-throughput results: PubChem, National Center for Advancing Translational Sciences (NCATS)
